# Reference: PubChem BioAssay
# Calls of active or inactive are those of the source.
# Columns and labels:
# Albumin (Bos taurus) = Albumin (Bos taurus) (UniProt P02769); test: compounds binding labelled BSA control protein – biochemical, small-molecule microarray, Alexa647 label, 635/667 nm fluorescence, artefact control for SMM control protein annotation, profiling panel (AID 1118); conditions: BSA-A647 binding, fluorescence 635 nm, higher = more signal;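 further: score merges 667 nm emission intensity and signal-to-noise per printed compound spot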
# [1] = probe aXIP binding to arrayed compounds – biochemical, NeuroSMM set, 635/667 nm fluorescence, primary screen (AID 1119); conditions: small-molecule microarray, higher = more signal, called active from +8 up or from −8 down;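 further: probe is the protein aXip251-270 applied at 1 µg/mL to compound-printed slides; binding of probe to printed compounds measured as 667 nm fluorescence plus signal to noise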
# [2] = probe aNOTCH3 binding on compound microarray – biochemical, small-molecule microarray, 635/667 nm fluorescence, primary screen (AID 1120); conditions: higher = more signal;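 further: probe is a biotin-tagged antibody raised against NOTCH3 rather than NOTCH3 protein; score merges spot fluorescence near 667 nm with spot signal to noise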
# [3] = probe aNOTCH2 binding on compound microarray – biochemical, small-molecule microarray, 635/667 nm fluorescence, primary screen (AID 1121); conditions: higher = more signal;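 further: score merges feature fluorescence read at 667 nm with its signal to noise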
# [4] = biological target: Carbonic anhydrase 2 (Homo sapiens) (UniProt P00918); test: compounds binding carbonic anhydrase 2 – biochemical, small-molecule microarray, Alexa647-labelled CAII, profiling panel (AID 1122); conditions: CAII-A647 binding fluorescence, higher = more signal
# [5] = COS7 lysate on small-molecule microarray, probe aHis, 635 nm (AID 1123); conditions: COS7 cell lysate, fluorescence, higher = more signal;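 further: z-score combines 667nm fluorescence intensity with signal-to-noise per printed compound spot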
# [6] = probe aLAP1 signal on lysate-treated microarray – cell lysate, small-molecule microarray, COS7 lysate, primary screen (AID 1124); conditions: probe aLAP1, fluorescence, higher = more signal;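 further: lysate comes from COS7 cells expressing LAP1 and is applied at 0.3 µg/mL; score merges spot fluorescence near 667 nm with signal-to-noise over triplicate slides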
# Sam68 (KHDRBS1) = test: compounds binding KHDRBS1 protein – biochemical, small-molecule microarray, 635 nm fluorescence, primary screen (AID 1125); conditions: higher = more signal;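 further: score merges 667 nm channel intensity with signal to noise over triplicate slides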
# [7] = tested on: Chordin-like protein 2 (CHRDL2); test: compounds binding chordin-like 2 – biochemical, small-molecule microarray, 635 nm fluorescence, primary screen (AID 1126); conditions: fluorescence 635 nm, higher = more signal;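 further: printed compound slides probed with Chrdl2 protein at 4 µg/mL for 1 h at 4 C; score merges 667 nm emission intensity with signal to noise over three replicate slides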
# [8] = biological target: Concanavalin-A (Canavalia ensiformis) (UniProt P02866); test: compounds binding concanavalin A lectin – biochemical, small-molecule microarray, Alexa647 label, 635 nm, artefact control for SMM control protein annotation, primary screen (AID 1127); conditions: ConA-A647 binding fluorescence, higher = more signal;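 further: z combines 667 nm emission intensity with signal-to-noise across three replicate slides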
# Concanavalin-A (Canavalia ensiformis), sequence (P02866 whole entry, looked up): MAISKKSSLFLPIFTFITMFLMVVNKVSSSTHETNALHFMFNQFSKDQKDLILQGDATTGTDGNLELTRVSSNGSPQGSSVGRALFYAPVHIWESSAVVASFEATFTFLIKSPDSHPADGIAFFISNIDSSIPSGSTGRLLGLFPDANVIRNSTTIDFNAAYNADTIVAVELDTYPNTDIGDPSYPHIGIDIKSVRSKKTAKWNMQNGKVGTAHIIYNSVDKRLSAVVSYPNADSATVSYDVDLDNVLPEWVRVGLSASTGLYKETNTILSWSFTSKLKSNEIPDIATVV
# Albumin (Bos taurus), sequence (P02769 whole entry, looked up): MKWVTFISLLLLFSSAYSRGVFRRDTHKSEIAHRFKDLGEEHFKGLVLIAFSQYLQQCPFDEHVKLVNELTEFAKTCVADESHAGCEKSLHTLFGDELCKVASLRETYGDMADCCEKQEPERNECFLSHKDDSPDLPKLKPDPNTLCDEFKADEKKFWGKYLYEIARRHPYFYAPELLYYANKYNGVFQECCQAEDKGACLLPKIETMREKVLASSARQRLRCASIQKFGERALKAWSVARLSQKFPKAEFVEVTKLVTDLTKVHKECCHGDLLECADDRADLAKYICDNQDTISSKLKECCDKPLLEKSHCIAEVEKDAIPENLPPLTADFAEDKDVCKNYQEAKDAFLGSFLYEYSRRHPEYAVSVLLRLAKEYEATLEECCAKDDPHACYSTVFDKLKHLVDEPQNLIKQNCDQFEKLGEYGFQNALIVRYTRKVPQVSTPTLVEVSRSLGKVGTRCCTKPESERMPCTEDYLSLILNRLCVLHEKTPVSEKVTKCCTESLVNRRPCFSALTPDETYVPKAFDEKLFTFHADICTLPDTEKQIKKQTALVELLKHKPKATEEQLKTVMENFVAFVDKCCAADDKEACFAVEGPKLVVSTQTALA
compound,measurement,setting,value
C=C(COC)/C(=C/C[C@@H](OC(=O)c1ccncc1)c1ccc(CO)o1)c1cnc2ccccc2c1,composite z-score,Albumin (Bos taurus),0.516
same,composite Z-score,[1],1.35 (inactive)
same,composite z-score,[2],0.412
same,composite z-score,[3],-0.14
same,composite z-score,[4],0.951
same,composite z-score,[5],0.831
same,composite z-score,[6],0.589
same,composite z-score,Sam68 (KHDRBS1),1.3
same,composite z-score,[7],1.47
same,composite z-score,[8],1.23
C=CCNC(=O)[C@H]1[C@@H]2C(=O)O[C@@H](c3ccccc3)[C@@H](c3ccccc3)N2[C@@H](c2ccccc2OCCO)[C@]12C(=O)N(C(=O)OCCOC)c1ccc(C#CC3=CCCCC3)cc12,composite z-score,Albumin (Bos taurus),-0.286
same,composite Z-score,[1],-0.0127 (inactive)
same,composite z-score,[2],0.345
same,composite z-score,[3],0.148
same,composite z-score,[4],0.55
same,composite z-score,[5],1.33
same,composite z-score,[6],1.01
same,composite z-score,Sam68 (KHDRBS1),1.3
same,composite z-score,[7],0.51
same,composite z-score,[8],0.942
COCCOC(=O)N1C(=O)[C@@]2(c3cc(C#CC4=CCCCC4)ccc31)[C@H](c1ccccc1OCCO)N1[C@H](c3ccccc3)[C@H](c3ccccc3)OC(=O)[C@H]1[C@@H]2C(=O)N1CCc2cc(OC)c(OC)cc2C1,composite z-score,Albumin (Bos taurus),-0.157
same,composite Z-score,[1],0.0781 (inactive)
same,composite z-score,[2],-0.406
same,composite z-score,[3],-0.255
same,composite z-score,[4],0.426
same,composite z-score,[5],0.641
same,composite z-score,[6],0.379
same,composite z-score,Sam68 (KHDRBS1),1.3
same,composite z-score,[7],0.774
same,composite z-score,[8],0.856
C[C@]1(C(=O)O)c2ccccc2C(=O)N(Cc2ccccc2)[C@H]1c1ccc(CO)cc1,composite z-score,Albumin (Bos taurus),-0.408
same,composite Z-score,[1],0.174 (inactive)
same,composite z-score,[2],-0.236
same,composite z-score,[3],-0.0859
same,composite z-score,[4],0.756
same,composite z-score,[5],0.096
same,composite z-score,[6],-0.581
same,composite z-score,Sam68 (KHDRBS1),-1.45
same,composite z-score,[7],-1.48
same,composite z-score,[8],-1.34
Cc1ccc(S[C@]2(C(=O)NCCN3CCOCC3)CC(=O)N(Cc3ccccc3C(F)(F)F)[C@@H]2c2ccc(CO)cc2I)cc1,composite z-score,Albumin (Bos taurus),0.274
same,composite Z-score,[1],0.139 (inactive)
same,composite z-score,[2],-0.171
same,composite z-score,[3],-0.131
same,composite z-score,[4],0.371
same,composite z-score,[5],0.702
same,composite z-score,[6],0.23
same,composite z-score,Sam68 (KHDRBS1),0.397
same,composite z-score,[7],-0.777
same,composite z-score,[8],-0.278
COCCOC(=O)N1C(=O)[C@@]2(c3cc(C#CC4=CCCCC4)ccc31)[C@H](C(=O)N1CCN(c3ncccn3)CC1)[C@H]1C(=O)O[C@H](c3ccccc3)[C@H](c3ccccc3)N1[C@@H]2c1ccc(O)cc1,composite z-score,Albumin (Bos taurus),0.649
same,composite Z-score,[1],0.215 (inactive)
same,composite z-score,[2],0.061
same,composite z-score,[3],-0.0304
same,composite z-score,[4],0.541
same,composite z-score,[5],1.09
same,composite z-score,[6],0.615
same,composite z-score,Sam68 (KHDRBS1),1.29
same,composite z-score,[7],0.204
same,composite z-score,[8],1.13
CCOC(=O)C[C@H]1[C@H](OC(=O)c2ccccc2-c2ccccc2)[C@@H](NC(=O)c2ccc3ccccc3n2)c2cc(OCCCO)ccc2N1C(=O)c1ccc2ccccc2n1,composite z-score,Albumin (Bos taurus),0.202
same,composite Z-score,[1],-0.293 (inactive)
same,composite z-score,[2],-0.0647
same,composite z-score,[3],-0.0626
same,composite z-score,[4],0.0023
same,composite z-score,[5],0.626
same,composite z-score,[6],-0.283
same,composite z-score,Sam68 (KHDRBS1),0.498
same,composite z-score,[7],0.422
same,composite z-score,[8],0.762
CC(=O)n1cc(C(O)C2C=CC3C(=O)N(Cc4ccccc4)C(=O)C3N2n2cnnc2)c2ccccc21 (stereo not given),composite z-score,Albumin (Bos taurus),0.136
same,composite Z-score,[1],-0.213 (inactive)
same,composite z-score,[2],0.0576
same,composite z-score,[3],-0.0304
same,composite z-score,[4],0.444
same,composite z-score,[5],0.983
same,composite z-score,[6],0.281
same,composite z-score,Sam68 (KHDRBS1),-0.0572
same,composite z-score,[7],-0.243
same,composite z-score,[8],0.458
CC(C)c1ccc(NN2C(C(O)c3ccco3)C=CC3C(=O)N(c4ccccc4)C(=O)C32)cc1 (stereo not given),composite z-score,Albumin (Bos taurus),0.488
same,composite Z-score,[1],0.204 (inactive)
same,composite z-score,[2],0.133
same,composite z-score,[3],0.124
same,composite z-score,[4],0.762
same,composite z-score,[5],2.18
same,composite z-score,[6],0.219
same,composite z-score,Sam68 (KHDRBS1),1.14
same,composite z-score,[7],-0.394
same,composite z-score,[8],1.17
COC(=O)[C@H](Cc1ccccc1)N1CC(/C=C/C2CC2)=C[C@@H]1[C@@H](O)Cc1ccccc1,composite z-score,Albumin (Bos taurus),0.506
same,composite Z-score,[1],-0.325 (inactive)
same,composite z-score,[2],0.126
same,composite z-score,[3],-0.166
same,composite z-score,[4],0.171
same,composite z-score,[5],0.992
same,composite z-score,[6],1.66
same,composite z-score,Sam68 (KHDRBS1),1.34
same,composite z-score,[7],0.779
same,composite z-score,[8],1
COCCOC(=O)N1C(=O)[C@@]2(c3cc(C#CC4(O)CCCCCC4)ccc31)[C@H](C(N)=O)[C@H]1C(=O)O[C@H](c3ccccc3)[C@H](c3ccccc3)N1[C@@H]2c1ccccc1OCCO,composite z-score,Albumin (Bos taurus),0.199
same,composite Z-score,[1],-0.526 (inactive)
same,composite z-score,[2],-0.6
same,composite z-score,[3],-0.219
same,composite z-score,[4],0.541
same,composite z-score,[5],2
same,composite z-score,[6],0.591
same,composite z-score,Sam68 (KHDRBS1),1.31
same,composite z-score,[7],0.369
same,composite z-score,[8],0.845
CN1C(=O)C2C=CC(C(O)C3CCCCC3)N(N3CCCCC3)C2C1=O (stereo not given),composite z-score,Albumin (Bos taurus),0.92
same,composite Z-score,[1],1.56 (inactive)
same,composite z-score,[2],0.196
same,composite z-score,[3],0.0019
same,composite z-score,[4],0.663
same,composite z-score,[5],2.48
same,composite z-score,[6],0.794
same,composite z-score,Sam68 (KHDRBS1),1.3
same,composite z-score,[7],0.0449
same,composite z-score,[8],0.927
COCCCNC(=O)[C@@]1(Sc2ccc(C)cc2)CC(=O)N(Cc2cc(C(F)(F)F)cc(C(F)(F)F)c2)[C@@H]1c1ccc(CO)cc1,composite z-score,Albumin (Bos taurus),0.734
same,composite Z-score,[1],1.14 (inactive)
same,composite z-score,[2],0.0562
same,composite z-score,[3],-0.0136
same,composite z-score,[4],0.703
same,composite z-score,[5],2.41
same,composite z-score,[6],1.1
same,composite z-score,Sam68 (KHDRBS1),1.21
same,composite z-score,[7],0.749
same,composite z-score,[8],0.715
